# In the library only some 3.4% were active in any assay of this set; here they are far more common.
# FBW7 activator: activators of human E3 ligase FBW7 | Q969H0 | AlphaScreen FBW7–phospho-cyclin E peptide binding, activator screen | normalized activity (activation), % at 26.1 µM | hit rate 0.13% among 650,000; in the data active = normalized activity above about 1.9%;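 note: purified mutant Fbw7 with reduced substrate affinity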
# GPR151 ag: human GPR151 activation | activation, % at 11.2 µM | Q8TDV0 | PathHunter beta-arrestin GPR151 cells, luminescence | hit rate 1% among 650,000; in the data active = activation above about 4.9%;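 note: 0% = median of compound wells and 100% = cells with positive control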
# Target sequence (Q8TDV0 whole entry, looked up): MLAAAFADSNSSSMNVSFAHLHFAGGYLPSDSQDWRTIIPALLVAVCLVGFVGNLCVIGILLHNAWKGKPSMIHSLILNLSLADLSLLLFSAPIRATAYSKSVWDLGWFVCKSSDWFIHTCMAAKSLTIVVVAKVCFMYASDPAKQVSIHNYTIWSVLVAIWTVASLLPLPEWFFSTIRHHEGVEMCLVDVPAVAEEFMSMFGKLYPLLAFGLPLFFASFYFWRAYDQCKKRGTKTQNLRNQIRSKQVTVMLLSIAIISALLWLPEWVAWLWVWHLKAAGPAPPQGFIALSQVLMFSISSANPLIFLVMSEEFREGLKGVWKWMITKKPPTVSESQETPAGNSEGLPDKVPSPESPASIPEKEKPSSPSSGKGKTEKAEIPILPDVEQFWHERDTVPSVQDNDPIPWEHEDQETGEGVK
# TEAD-YAP block: TEAD-YAP interaction inhibition; HEK-TIYL cells, TEAD-Gal4/YAP UAS-luciferase luminescence; inhibition, % at 9.12 µM; hit rate 1.4% among 640,000; AID 1259422; in the data active = inhibition above about 32%;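 note: 0% = median of test compound wells and 100% = reference inhibitor wells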
# MITF primary: inhibitors of human MITF; O75030; AlphaScreen MITF homodimerization, bead proximity signal; inhibition, % at 2.6 µM; hit rate 0.91% among 650,000; in the data active = inhibition above about 50%;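 note: 0% = vehicle wells with protein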
# GPR151 confirm: human GPR151 activation, confirmation screen | shares compounds with GPR151 ag | GPR151 PathHunter beta-arrestin cells, luminescence, 90 min; % of EA-reagent control over plate median | activation, % at 11.2 µM | 6,700 tested, under 10 active | AID 1508609;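 active = mean percent activation across replicates above the confirmation screen cutoff of 4.91%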
# GPR119 ag: GPR119 activation, counter-screen for GPR151 activators | shares compounds with GPR151 ag | GPR119 PathHunter beta-arrestin cells, luminescence, 90 min; 0 = compound-well median, 100 = enzyme-acceptor control | activation, % at 11.2 µM | hit rate 0.3% among 6,700;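 active = mean percent activation in the counterscreen above 29.09%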;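 note: counterscreen on off-target GPR119 to flag nonselective hits from the GPR151 activator screen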
# * hit, by the source's call; nt = no result given.
SMILES,FBW7 activator,GPR151 ag,TEAD-YAP block,MITF primary,GPR151 confirm,GPR119 ag
Cc1ccc(-c2nc3cc(NC(=O)c4ccc(OCC(C)C)cc4)ccc3o2)c(C)c1,0,2,-4,6,nt,nt
CCN(CC(=O)NC1CCCCCC1)S(=O)(=O)c1ccc(C)cc1,0,5.4*,-6,-1,2,2
CCOC(=O)c1nn(-c2ccc(C)c(C)c2)cc1O,0,0,-35,-1,nt,nt
Cc1ccc2ccc(C(Nc3ccccn3)c3ccc(F)cc3)c(O)c2n1 (stereo not drawn),0,-1,20,15,nt,nt
O=[N+]([O-])c1ccc(-c2ccc(S(=O)(=O)N3CCOCC3)cc2)cc1,0,5.6*,9,3,-1,-13
CCOCCc1nnc(NC(=O)CC(c2ccccc2)c2ccccc2)s1,1,8.6*,2,20,0,9
O=C(Nc1ccc(Br)cc1F)NC1CCCCC1,0,6.6*,-45,-4,1,0
Cc1sc(NC(=O)CN(Cc2ccc(F)cc2)C(=O)c2ccccc2)c(C(N)=O)c1C,0,-1,19,-26,nt,nt
O=C(Nc1cccc2ccccc12)C1CC(=O)N(c2cccc(Cl)c2)C1 (stereo not drawn),0,6.9*,-1,7,0,6
CS(=O)(=O)Nc1nc(CC(=O)O)cs1,0,5.2*,3,-5,0,6
Cc1nc2ncnn2c(N2CCC(C(=O)Nc3ccc(F)cc3)CC2)c1C,0,5.4*,8,-11,0,9
CCN(CC)c1ccc(C(=O)Nc2nc3c(s2)C(=O)CC(C)(C)C3)cc1,0,5.2*,1,1,0,3
C/C(=N/NC(=O)COc1cccc(Cl)c1)c1cccc([N+](=O)[O-])c1,0,6.6*,-2,-12,0,2
O=C(Nc1ccc2c(c1)CN(C(=O)CN1CCOC1=O)CC2)c1ccccc1Cl,0,0,3,-8,nt,nt
CCOC(=O)c1ccc(NC(=O)C(=O)Nc2ccc3nc4n(c(=O)c3c2)CCCCC4)cc1,0,-1,7,-2,nt,nt
CN1CCC(=NNC(=O)c2ccc(CN3c4cccc5cccc(c45)S3(=O)=O)cc2)CC1,0,6.0*,1,2,-1,1
CCOc1ccc(N(C(=O)c2c(F)cccc2F)C2C=CS(=O)(=O)C2)cc1 (stereo not drawn),0,1,3,5,nt,nt
CCCCc1ccc(C(=O)N/C(=C\c2ccc(C)cc2)C(=O)Nc2ccccc2)cc1,0,-1,4,7,nt,nt
Cc1ccc2nc(-c3cccc(-c4nc5ccc(C)cc5o4)c3)oc2c1,0,0,-46,-11,nt,nt
COc1cccc(/C=N/NC(=O)c2ccc(-n3c(C)ccc3C)cc2O)c1O,-1,5.4*,-32,64*,-1,-11
O=C(NC1CCCCC1)O/N=C\c1ccccc1Cl,0,0,3,-2,nt,nt
CCC(Nc1c([N+](=O)[O-])cc(C(F)(F)F)cc1[N+](=O)[O-])C(=O)O (stereo not drawn),0,6.0*,4,-4,0,7
O=C(NCC(c1ccco1)S(=O)(=O)c1cccs1)Oc1ccccc1 (stereo not drawn),0,0,-1,-2,nt,nt
COc1ccccc1-c1[nH]ncc1CNC1CCCCC1,0,0,4,1,nt,nt
CCC(C)c1ccccc1OCC(O)CNC1CCCC1 (stereo not drawn),1,0,5,34,nt,nt
SMILES,FBW7 activator,GPR151 ag,TEAD-YAP block,MITF primary,GPR151 confirm,GPR119 ag
CN(C)/C=C/C=C1\CCc2ccccc2C1=O,0,0,-3,20,nt,nt
O=C1OC(c2ccc(F)cc2)=N/C1=C\c1ccc(-c2ccc(I)cc2)o1,0,6.0*,-1,-1,0,-1
N#Cc1cc([N+](=O)[O-])ccc1-n1nnc2ccccc21,0,0,10,1,nt,nt
CC1=C(C#N)C(=O)NC(=O)/C1=C\c1ccc(-c2ccccc2)o1,0,-1,1,5,nt,nt
COc1cccc(NC(=O)C2C3C=CC4(O3)C2C(=O)N(C2CCCCC2C)C4C(=O)NC2CCCCC2)c1 (stereo not drawn),0,-1,1,-20,nt,nt
CC(C)OCCCNC(=O)C(=O)NC(C)c1ccccc1 (stereo not drawn),0,5.3*,9,-4,1,13
N#Cc1ccc(NN2C(=O)c3cc(Cl)c(Cl)cc3C2=O)c([N+](=O)[O-])c1,0,7.0*,17,7,0,-4
COc1ccc(Cl)cc1C(=O)Nc1c2c(nn1-c1ccccc1C)CS(=O)(=O)C2,0,-1,-6,3,nt,nt
COC(=O)c1ccc(NC(=O)c2c(NCc3ccc(C)o3)sc3c2CCCC3)cc1,0,8.1*,-7,14,1,0
Cc1ccc(-c2cc(C(=O)N/N=C/c3cccc(Br)c3)n[nH]2)o1,0,7.5*,11,8,1,-6
C#CCCCO/N=C1\C[C@@H](O)[C@@H](O)[C@@H]2[C@@H]3C(=O)N([C@@H](C)c4ccccc4)C(=O)[C@@H]3CC[C@H]12,0,9.5*,nt,14,1,6
O=C(Nc1cccc(Oc2ccc(C(=O)O)c(C(=O)O)c2)c1)c1ccc([N+](=O)[O-])cc1,-1,0,6,14,nt,nt
CC1=CC(C)C(CNCCN2CCNCC2)C(C)C1 (stereo not drawn),0,4.9*,-7,-8,0,1
CCOc1ccc2cc(C#N)c(SCC(=O)NC(C)(C)C)nc2c1,0,7.0*,-2,-1,0,6
COC(=O)c1nnn(-c2nonc2N)c1C(C)(C)C,0,0,-7,7,nt,nt
O=C(Nc1cccnc1)c1cc2n(n1)C(C(F)(F)F)CC(c1ccc(Cl)cc1)N2 (stereo not drawn),0,5.0*,-23,-5,1,3
NC(=O)C1CCN(C(=O)c2ccc3c(c2)OCO3)CC1,0,-1,1,-3,nt,nt
COCCNC(=O)COc1ccc(C(C)C)cc1,0,1,-10,-2,nt,nt
C/C(CCc1ccccc1)=N/Nc1ccc([N+](=O)[O-])cc1,0,8.0*,1,8,0,-5
COc1cc(N=Cc2c(O)n(-c3ccccc3F)c(=S)[nH]c2=O)cc(OC)c1,0,5.4*,10,2,-1,-5
Cc1cccc(C2=N/C(=C\c3ccc(I)o3)C(=O)O2)c1,0,5.3*,8,-10,0,-1
CCCS(=O)(=O)c1c(S(=O)(=O)CCC)c2ccc(C(C)=O)cn2c1C(=O)c1ccc(OC)cc1,0,6.1*,-3,-1,1,18
O=C1C(=O)N(CCN2CCOCC2)C(c2ccco2)/C1=C(/O)c1ccc(F)cc1 (stereo not drawn),0,6.7*,10,9,-1,6
CCCNc1nc(-c2ccc(OC)cc2)nc2c1ncn2-c1ccsc1,0,0,6,-2,nt,nt

# Screening data: PubChem BioAssay, The Scripps Research Institute Molecular Screening Center
